Assay outcomes (PubChem)
Compounds with a hit are over-represented: about 4.7% of the library has one in this group of screens.
EBI2 antag – antagonists of human EBI2 receptor | P32249 | EBI2 beta-arrestin recruitment, luminescence, 7a,25-OHC stimulated | inhibition, % at 5 µM | 360,000 tested, 0.81% active; in the data active = inhibition above about 38%;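 note: enzyme fragment complementation signal reports receptor beta-arrestin coupling in cells; 0% = agonist plus DMSO wells and 100% = wells without agonist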
Target sequence (P32249 whole entry, looked up, the tested form may be a part): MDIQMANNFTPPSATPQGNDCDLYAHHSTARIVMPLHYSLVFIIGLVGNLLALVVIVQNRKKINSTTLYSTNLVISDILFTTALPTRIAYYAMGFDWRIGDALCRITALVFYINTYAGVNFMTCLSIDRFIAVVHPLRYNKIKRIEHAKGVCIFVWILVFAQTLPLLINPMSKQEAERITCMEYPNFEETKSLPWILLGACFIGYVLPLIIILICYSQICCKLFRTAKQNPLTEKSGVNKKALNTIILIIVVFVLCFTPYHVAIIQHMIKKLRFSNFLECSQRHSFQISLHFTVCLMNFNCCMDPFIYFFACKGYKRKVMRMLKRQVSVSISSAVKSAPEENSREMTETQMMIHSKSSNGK
PfHsp90 yeast 2 – reduces growth (ATP signal) of yeast expressing P. falciparum Hsp90; S. cerevisiae expressing PfHsp90, BacTiter-Glo ATP, 48 h; yeast lacking PDR1 and PDR3 efflux regulators; inhibition, % at 9.4 µM; 310,000 tested, 0.32% active; AID 504621;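 active = every replicate shows inhibition above about 80%, whatever the replicate mean, limit read from the data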;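 note: 0% = DMSO neutral controls and 100% = 20 µM radicicol positive controls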
tim10-1 inh – growth inhibitors of tim10-1 mutant yeast | S. cerevisiae tim10-1 ts strain growth, BacTiter-Glo, 24 h | inhibition, % at 20 µM | 330,000 tested, 2.2% active | AID 463190;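 active = inhibition of at least 40%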;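 note: mutant grown at 25 °C; 0% = DMSO wells with yeast and 100% = wells holding no yeast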
tim23-1 inh – tim23-1 yeast growth inhibition. S. cerevisiae tim23-1 growth, BacTiter-Glo luminescence, 24 h. 330,000 tested, 1.3% active. inhibition, % at 20 µM;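 active = growth inhibition of the mutant yeast at or above 50%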;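 note: temperature-sensitive mutant grown at 25 °C; plate controls were DMSO-treated mutant yeast for no effect and medium wells lacking yeast for full effect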
TIM10 inh – inhibits growth of TIM10 yeast strain; S. cerevisiae TIM10 strain growth, BacTiter-Glo luminescence, 24 h; inhibition, % at 10 µM; 330,000 tested, 1.4% active;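 active = inhibition of 40% or more at the single tested concentration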;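 note: wild-type TIM10 isogenic control strain grown at permissive 25 °C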
SKKanGAS inh – inhibitors of SKKanGAS S. pyogenes growth in kanamycin (SK-promoter or general growth effect); BacTiter-Glo, 6 h; inhibition, % at 7.5 µM; 300,000 tested, 1.3% active; AID 1662;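 active = mean replicate score, as percent of positive control median, at least 50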;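 note: strain carries kanamycin resistance gene driven by streptokinase promoter and grows in 40 µg/ml kanamycin; loss of luminescence reflects streptokinase promoter inhibition or plain growth inhibition; 0% = median of DMSO wells and 100% = positive control at its reference dose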
Active calls of the source: *; x = not tested or not shown.

SMILES	EBI2 antag	PfHsp90 yeast 2	tim10-1 inh	tim23-1 inh	TIM10 inh	SKKanGAS inh
N#Cc1ccc(C(=O)Nc2nc(SCc3ccc(Cl)cc3)n[nH]2)cc1	-5.9	-14.9	6.0	-1.4	7.4	86.8*
CC1CN(S(=O)(=O)c2ccc(C(=O)Nc3nnc(-c4ccc5c(c4)CCCC5)o3)cc2)CC(C)O1 (stereo not drawn)	3.5	-47.6	24.5	13.3	7.4	92.9*
CCCCc1ccc(NC(=S)NCc2ccccc2OC)cc1	-2.7	3.4	27.2	29.7	26.1	59.2*
CC(C)(C)c1ccc(Cn2ccc(-c3ccc4c(c3)OCO4)n2)cc1	-5.4	0.0	38.1	21.7	31.4	53.1*
Cn1cc(C(=O)c2ccc(Cl)cc2Cl)cc1C(=O)N/N=C(\N)COc1cccc(C(F)(F)F)c1	1.6	25.6	26.2	19.5	12.4	58.8*
O=C(NCC1CCCO1)c1cccc(S(=O)(=O)N2CCCCC2)c1 (stereo not drawn)	5.5	-10.2	-20.9	-7.2	-7.6	x
CCN(CC)c1ccc(/C=C(\C#N)C(=O)c2ccc(Br)cc2)cc1	45.1*	15.8	x	x	x	-9.3
CCCCN1C(=O)/C(=C/C=C2\Oc3ccccc3N2CC)SC1=S	22.7	99.4*	x	x	x	0.8
Cc1ccc(C(C)C)c(OCC(=O)NN=C(CCl)CCl)c1	x	x	3.8	23.5	-19.8	-2.9
O=C(N/N=C/c1cn(-c2ccccc2)nc1-c1cccs1)c1ccncc1	8.2	-49.6	26.9	36.6	30.2	-16.4
C=CCn1cccc(/C=C/C(=O)c2ccc(C(C)(C)C)cc2)c1=S	44.5*	-8.0	x	x	x	-4.3
O=c1[nH]c(-c2ccccn2)nc(C(F)(F)F)c1Br	5.5	90.1*	16.0	-12.3	33.6	12.5
Cc1ccnc(NS(=O)(=O)c2ccc(NC(=O)c3cc(-c4ccc(Br)cc4)nc4ccccc34)cc2)n1	-1.3	-5.9	3.9	-5.6	11.0	62.1*
Cc1nnc(Nc2ccc(Cl)cc2)s1	3.7	-3.5	8.9	13.6	14.9	4.7
COc1cc(C(=O)N/N=C/c2sc(N3CCOCC3)nc2-c2ccccc2)cc(OC)c1OC	7.6	x	18.6	13.4	7.8	14.9
O=C(COc1ccc(Cl)cc1)NCc1nnc(SCC(=O)NC2CCCC2)o1	-6.7	10.6	10.7	-2.2	-13.8	-14.6
CC(=O)c1cccc([N+](=O)[O-])c1	-1.5	41.1	-5.7	-10.3	4.4	x
COc1ccc(CNC(=S)Nc2ccc(OC)cc2)cc1	-13.9	-6.7	8.1	5.0	4.8	-3.0
CCOc1ccc(C(=O)NCC2CCCN2S(=O)(=O)c2cccs2)cc1 (stereo not drawn)	-2.0	12.6	11.7	26.7	9.7	52.5*
Cc1ccc(C(C)C)c(OCc2ccc(C(=O)N/N=C/c3cccc(O)c3O)cc2)c1	8.7	121.9*	x	x	x	86.3*
CCOC(=O)c1c(C)oc2ccc(OC(=O)COc3c(F)c(F)c(F)c(F)c3F)cc12	-1.1	-18.5	11.7	-7.2	4.2	-18.0
O=C(/C=C/c1ccco1)Nc1nc(-c2ccccn2)cs1	-5.0	-7.7	-44.8	-29.6	-19.0	55.4*
O=C(N/N=C/c1ccccn1)c1ccc([N+](=O)[O-])cc1	-9.8	-11.9	10.5	0.1	-2.3	2.6
CC(/C=C1\SC(=S)N(CCCC(=O)Nc2ccc(C(=O)O)c(O)c2)C1=O)=C\c1ccccc1	x	x	x	x	x	99.9*
CCCCNC(=O)c1sc(=S)n2c1[nH]c(=O)c1ccccc12	4.2	-0.6	39.1	27.4	20.0	53.8*
SMILES	EBI2 antag	PfHsp90 yeast 2	tim10-1 inh	tim23-1 inh	TIM10 inh	SKKanGAS inh
COc1ccc(C(=O)Nc2sc(C)c(-c3ccccc3)c2C#N)cc1OC	14.0	5.7	15.8	15.9	19.2	54.0*
C(=C\c1nc2ccccc2[nH]1)/c1ccccc1	20.7	77.7*	29.6	42.6	30.5	22.3
COc1ccc(C(=O)N2CCCC(Nc3ccc(C)c(C)c3)C2)cc1F (stereo not drawn)	-3.1	9.4	11.7	30.8	7.7	51.5*
CC(=O)Nc1ccc(S(=O)(=O)Nc2cccc(NC(=O)c3ccco3)c2)cc1	-4.5	-23.4	-9.5	-5.2	2.1	-6.9
CN(c1ccccc1)c1nc(N2CCCC2)nc(-n2ccnc2)n1	31.9	-10.9	-3.5	-38.6	19.5	52.3*
CC(C)(C)c1ccc(-c2cc(C(=O)NNC(=O)Nc3ccccc3)c3ccccc3n2)cc1	17.9	10.7	30.1	-0.4	9.1	56.3*
N#CCC(=O)Nc1ccc(C(=O)OCC(=O)N2CCCC2=O)cc1	0.2	x	14.5	-2.6	-1.6	-7.8
